Laboratory results as given in article PMC11006913.
Positions count from the first letter of the chain named.

Legend:
Assay in all cases: PBM; 200 nM protein, PBS
Details in all cases: dsDNA, one strand shown
SIX6 [1] = target: T1, SIX6 (Homo sapiens, UniProt O95475 114-200, L167I)
T1 sequence: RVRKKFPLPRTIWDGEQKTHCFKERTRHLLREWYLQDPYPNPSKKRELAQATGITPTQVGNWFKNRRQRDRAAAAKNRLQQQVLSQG

SIX6 [2] = target: T2, SIX6 (Homo sapiens, UniProt O95475 114-200, L143V)
T2 sequence: T1 sequence with L30V, I54L

SIX6 [3] = target: T3, SIX6 (Homo sapiens, UniProt O95475 114-200, H141N)
T3 sequence: T1 sequence with H28N, I54L

SIX6 [4] = target: T4, SIX6 (Homo sapiens, UniProt O95475 114-200, T165P)
T4 sequence: T1 sequence with T52P, I54L

SIX6 [5] = target: T5, SIX6 (Homo sapiens, UniProt O95475 114-200, L167M)
T5 sequence: T1 sequence with I54M

SIX6 [6] = target: T6, SIX6 (Homo sapiens, UniProt O95475 114-200, L143M)
T6 sequence: T1 sequence with L30M, I54L

SIX6 [7] = target: T7, SIX6 (Homo sapiens, UniProt O95475 114-200, L143I)
T7 sequence: T1 sequence with L30I, I54L

SIX6 [8] = target: T8, SIX6 (Homo sapiens, UniProt O95475 114-200, T165G)
T8 sequence: T1 sequence with T52G, I54L

SIX6 [9] = target: T9, SIX6 (Homo sapiens, UniProt O95475 114-200, T139Q)
T9 sequence: T1 sequence with T26Q, I54L

SIX6 [10] = target: T10, SIX6 (Homo sapiens, UniProt O95475 114-200, T165A)
T10 sequence: T1 sequence with T52A, I54L

SIX6 [11] = target: T11, SIX6 (Homo sapiens, UniProt O95475 114-200, L167V)
T11 sequence: T1 sequence with I54V

SIX6 [12] = target: T12, SIX6 (Homo sapiens, UniProt O95475 114-200)
T12 sequence: T1 sequence with I54L

SIX6 [13] = target: T13, SIX6 (Homo sapiens, UniProt O95475 114-200, T165I)
T13 sequence: T1 sequence with T52I, I54L

| Sequence | binding signal (SIX6 [1]) | binding signal (SIX6 [2]) | binding signal (SIX6 [3]) | binding signal (SIX6 [4]) | binding signal (SIX6 [5]) | binding signal (SIX6 [6]) | binding signal (SIX6 [7]) | binding signal (SIX6 [8]) | binding signal (SIX6 [9]) | binding signal (SIX6 [10]) | binding signal (SIX6 [11]) | binding signal (SIX6 [12]) | binding signal (SIX6 [13]) |
| --- | --- | --- | --- | --- | --- | --- | --- | --- | --- | --- | --- | --- | --- |
| CAGCGTGC | 9.15 upbm affinity estimate (log intensity, higher = more binding, comparable within an allelic series) | 9.01 upbm affinity estimate (log intensity, higher = more binding, comparable within an allelic series) | 9.08 upbm affinity estimate (log intensity, higher = more binding, comparable within an allelic series) | 9.06 upbm affinity estimate (log intensity, higher = more binding, comparable within an allelic series) | 9.05 upbm affinity estimate (log intensity, higher = more binding, comparable within an allelic series) | 9.23 upbm affinity estimate (log intensity, higher = more binding, comparable within an allelic series) | 9.08 upbm affinity estimate (log intensity, higher = more binding, comparable within an allelic series) | 9.19 upbm affinity estimate (log intensity, higher = more binding, comparable within an allelic series) | 9.15 upbm affinity estimate (log intensity, higher = more binding, comparable within an allelic series) | 9.11 upbm affinity estimate (log intensity, higher = more binding, comparable within an allelic series) | 9.05 upbm affinity estimate (log intensity, higher = more binding, comparable within an allelic series) | 9.14 upbm affinity estimate (log intensity, higher = more binding, comparable within an allelic series) | 9.05 upbm affinity estimate (log intensity, higher = more binding, comparable within an allelic series) |
| GATGATAC | 11.4 upbm affinity estimate (log intensity, higher = more binding, comparable within an allelic series) | 10.4 upbm affinity estimate (log intensity, higher = more binding, comparable within an allelic series) | 11.3 upbm affinity estimate (log intensity, higher = more binding, comparable within an allelic series) | 9.55 upbm affinity estimate (log intensity, higher = more binding, comparable within an allelic series) | 10.7 upbm affinity estimate (log intensity, higher = more binding, comparable within an allelic series) | 11.1 upbm affinity estimate (log intensity, higher = more binding, comparable within an allelic series) | 10.5 upbm affinity estimate (log intensity, higher = more binding, comparable within an allelic series) | 11.4 upbm affinity estimate (log intensity, higher = more binding, comparable within an allelic series) | 11.3 upbm affinity estimate (log intensity, higher = more binding, comparable within an allelic series) | 11.2 upbm affinity estimate (log intensity, higher = more binding, comparable within an allelic series) | 11.2 upbm affinity estimate (log intensity, higher = more binding, comparable within an allelic series) | 11.1 upbm affinity estimate (log intensity, higher = more binding, comparable within an allelic series) | 11.1 upbm affinity estimate (log intensity, higher = more binding, comparable within an allelic series) |
| CGCCCACC | 9.03 upbm affinity estimate (log intensity, higher = more binding, comparable within an allelic series) | 9.02 upbm affinity estimate (log intensity, higher = more binding, comparable within an allelic series) | 9.04 upbm affinity estimate (log intensity, higher = more binding, comparable within an allelic series) | 9.15 upbm affinity estimate (log intensity, higher = more binding, comparable within an allelic series) | 9.04 upbm affinity estimate (log intensity, higher = more binding, comparable within an allelic series) | 9.02 upbm affinity estimate (log intensity, higher = more binding, comparable within an allelic series) | 9.17 upbm affinity estimate (log intensity, higher = more binding, comparable within an allelic series) | 9.11 upbm affinity estimate (log intensity, higher = more binding, comparable within an allelic series) | 9.21 upbm affinity estimate (log intensity, higher = more binding, comparable within an allelic series) | 9.07 upbm affinity estimate (log intensity, higher = more binding, comparable within an allelic series) | 9.06 upbm affinity estimate (log intensity, higher = more binding, comparable within an allelic series) | 9.1 upbm affinity estimate (log intensity, higher = more binding, comparable within an allelic series) | 9.03 upbm affinity estimate (log intensity, higher = more binding, comparable within an allelic series) |
| GTGATACA | 11.4 upbm affinity estimate (log intensity, higher = more binding, comparable within an allelic series) | 10.4 upbm affinity estimate (log intensity, higher = more binding, comparable within an allelic series) | 11.4 upbm affinity estimate (log intensity, higher = more binding, comparable within an allelic series) | 9.76 upbm affinity estimate (log intensity, higher = more binding, comparable within an allelic series) | 10.8 upbm affinity estimate (log intensity, higher = more binding, comparable within an allelic series) | 11.2 upbm affinity estimate (log intensity, higher = more binding, comparable within an allelic series) | 10.4 upbm affinity estimate (log intensity, higher = more binding, comparable within an allelic series) | 11.3 upbm affinity estimate (log intensity, higher = more binding, comparable within an allelic series) | 11.3 upbm affinity estimate (log intensity, higher = more binding, comparable within an allelic series) | 11.3 upbm affinity estimate (log intensity, higher = more binding, comparable within an allelic series) | 11.1 upbm affinity estimate (log intensity, higher = more binding, comparable within an allelic series) | 11 upbm affinity estimate (log intensity, higher = more binding, comparable within an allelic series) | 11.2 upbm affinity estimate (log intensity, higher = more binding, comparable within an allelic series) |
| CCCCGAGG | 8.95 upbm affinity estimate (log intensity, higher = more binding, comparable within an allelic series) | 8.89 upbm affinity estimate (log intensity, higher = more binding, comparable within an allelic series) | 8.99 upbm affinity estimate (log intensity, higher = more binding, comparable within an allelic series) | 8.94 upbm affinity estimate (log intensity, higher = more binding, comparable within an allelic series) | 9.01 upbm affinity estimate (log intensity, higher = more binding, comparable within an allelic series) | 9.07 upbm affinity estimate (log intensity, higher = more binding, comparable within an allelic series) | 8.96 upbm affinity estimate (log intensity, higher = more binding, comparable within an allelic series) | 9.07 upbm affinity estimate (log intensity, higher = more binding, comparable within an allelic series) | 9.12 upbm affinity estimate (log intensity, higher = more binding, comparable within an allelic series) | 8.94 upbm affinity estimate (log intensity, higher = more binding, comparable within an allelic series) | 9 upbm affinity estimate (log intensity, higher = more binding, comparable within an allelic series) | 8.97 upbm affinity estimate (log intensity, higher = more binding, comparable within an allelic series) | 8.96 upbm affinity estimate (log intensity, higher = more binding, comparable within an allelic series) |
| AGATAGGG | 10.1 upbm affinity estimate (log intensity, higher = more binding, comparable within an allelic series) | 9.56 upbm affinity estimate (log intensity, higher = more binding, comparable within an allelic series) | 10.1 upbm affinity estimate (log intensity, higher = more binding, comparable within an allelic series) | 9.33 upbm affinity estimate (log intensity, higher = more binding, comparable within an allelic series) | – | – | 9.71 upbm affinity estimate (log intensity, higher = more binding, comparable within an allelic series) | 10.3 upbm affinity estimate (log intensity, higher = more binding, comparable within an allelic series) | 10.4 upbm affinity estimate (log intensity, higher = more binding, comparable within an allelic series) | 10.1 upbm affinity estimate (log intensity, higher = more binding, comparable within an allelic series) | – | 10 upbm affinity estimate (log intensity, higher = more binding, comparable within an allelic series) | – |
| ATGTATCG | 11 upbm affinity estimate (log intensity, higher = more binding, comparable within an allelic series) | 10.3 upbm affinity estimate (log intensity, higher = more binding, comparable within an allelic series) | 11 upbm affinity estimate (log intensity, higher = more binding, comparable within an allelic series) | 10 upbm affinity estimate (log intensity, higher = more binding, comparable within an allelic series) | 10.6 upbm affinity estimate (log intensity, higher = more binding, comparable within an allelic series) | 10.8 upbm affinity estimate (log intensity, higher = more binding, comparable within an allelic series) | 10.4 upbm affinity estimate (log intensity, higher = more binding, comparable within an allelic series) | 11 upbm affinity estimate (log intensity, higher = more binding, comparable within an allelic series) | 11.1 upbm affinity estimate (log intensity, higher = more binding, comparable within an allelic series) | 11 upbm affinity estimate (log intensity, higher = more binding, comparable within an allelic series) | 10.7 upbm affinity estimate (log intensity, higher = more binding, comparable within an allelic series) | 10.9 upbm affinity estimate (log intensity, higher = more binding, comparable within an allelic series) | 10.8 upbm affinity estimate (log intensity, higher = more binding, comparable within an allelic series) |
| GGCCCCGA | 9 upbm affinity estimate (log intensity, higher = more binding, comparable within an allelic series) | 8.8 upbm affinity estimate (log intensity, higher = more binding, comparable within an allelic series) | 8.92 upbm affinity estimate (log intensity, higher = more binding, comparable within an allelic series) | 8.86 upbm affinity estimate (log intensity, higher = more binding, comparable within an allelic series) | 8.96 upbm affinity estimate (log intensity, higher = more binding, comparable within an allelic series) | 8.93 upbm affinity estimate (log intensity, higher = more binding, comparable within an allelic series) | 8.91 upbm affinity estimate (log intensity, higher = more binding, comparable within an allelic series) | 9.02 upbm affinity estimate (log intensity, higher = more binding, comparable within an allelic series) | 9.12 upbm affinity estimate (log intensity, higher = more binding, comparable within an allelic series) | 8.81 upbm affinity estimate (log intensity, higher = more binding, comparable within an allelic series) | 8.95 upbm affinity estimate (log intensity, higher = more binding, comparable within an allelic series) | 8.99 upbm affinity estimate (log intensity, higher = more binding, comparable within an allelic series) | 8.84 upbm affinity estimate (log intensity, higher = more binding, comparable within an allelic series) |
| CAGTATCA | 11.2 upbm affinity estimate (log intensity, higher = more binding, comparable within an allelic series) | 10.2 upbm affinity estimate (log intensity, higher = more binding, comparable within an allelic series) | 11.1 upbm affinity estimate (log intensity, higher = more binding, comparable within an allelic series) | 9.69 upbm affinity estimate (log intensity, higher = more binding, comparable within an allelic series) | 10.5 upbm affinity estimate (log intensity, higher = more binding, comparable within an allelic series) | 10.7 upbm affinity estimate (log intensity, higher = more binding, comparable within an allelic series) | 10.3 upbm affinity estimate (log intensity, higher = more binding, comparable within an allelic series) | 11.2 upbm affinity estimate (log intensity, higher = more binding, comparable within an allelic series) | 11 upbm affinity estimate (log intensity, higher = more binding, comparable within an allelic series) | 11.1 upbm affinity estimate (log intensity, higher = more binding, comparable within an allelic series) | 10.9 upbm affinity estimate (log intensity, higher = more binding, comparable within an allelic series) | 10.9 upbm affinity estimate (log intensity, higher = more binding, comparable within an allelic series) | 10.9 upbm affinity estimate (log intensity, higher = more binding, comparable within an allelic series) |
| GTATCACA | 11.4 upbm affinity estimate (log intensity, higher = more binding, comparable within an allelic series) | 10.4 upbm affinity estimate (log intensity, higher = more binding, comparable within an allelic series) | 11.4 upbm affinity estimate (log intensity, higher = more binding, comparable within an allelic series) | 9.83 upbm affinity estimate (log intensity, higher = more binding, comparable within an allelic series) | 10.8 upbm affinity estimate (log intensity, higher = more binding, comparable within an allelic series) | 11.2 upbm affinity estimate (log intensity, higher = more binding, comparable within an allelic series) | 10.5 upbm affinity estimate (log intensity, higher = more binding, comparable within an allelic series) | 11.6 upbm affinity estimate (log intensity, higher = more binding, comparable within an allelic series) | 11.4 upbm affinity estimate (log intensity, higher = more binding, comparable within an allelic series) | 11.4 upbm affinity estimate (log intensity, higher = more binding, comparable within an allelic series) | 11.2 upbm affinity estimate (log intensity, higher = more binding, comparable within an allelic series) | 11.2 upbm affinity estimate (log intensity, higher = more binding, comparable within an allelic series) | 11.2 upbm affinity estimate (log intensity, higher = more binding, comparable within an allelic series) |
